About 3,700 (7%) of roughly 53,000 sequences were called active. Only a selection was taken, and actives are over-represented in it overall. A number with no mark means an inactive call.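 Rule for the calls: active = gene knockdowns whose robust z-score for IL-1 alpha signal is at least 2 or at most -2, so actives lie on both sides; inactive = the rest.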

The nature of this assay: Components of the Cytosolic LPS Sensing Pathway: Gene Identification via Genome-wide siRNA Screen.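 Note: robust z of the log signal after scaling to non-targeting control siRNA wells of the plate.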 The settings on record: RAW264.7 macrophages, IL-1a HTRF, actives lie on both sides, screened at 100 nM (by protocol), cells primed 5 h with Pam3CSK4 first. The essentials: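 RAW264.7; siRNA 100 nM final, RNAiMAX, 48h 37 degrees C; Pam3CSK4 5 h; LipidA + TransIT-TKO 24 h; IL-1a HTRF; CellTiter-Glo viability; robust z vs negative-control median.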
Regarding GCUCUCAGAUGACAUCACUTT against Supt5, the z-score was -2.43 (active).

Consider GAUUGUGCCUUAUCUCUAATT against Vmn1r203, for which the z-score was 1.28.

Turning to GGCACCAUCUAUUAUUUUCTT against Psmc3, the z-score was -2.45 (active).

As for CCAGAUCAUCGUGCAGAAUTT against E4f1, the z-score is 0.557.

For GGGAAAAACACUUCUCACUTT against Slc35e2, the z-score is -0.238.

In the case of GGGAUAUUCAAAAUACUAGTT against Hells, the z-score is 0.653.

For the sequence GCAGCUGCACUAAAGAACGTT against Dlg1, the z-score was 2.9 (active).

For the sequence CCAGCAAAUGAGAGGUCUGTT against Olfr1024, the z-score is 0.676.

As for GGUACUUAUGUGGAUUGGATT against Rint1, the z-score was -0.272.

For GGAACUAGUCUGGUGAACUTT against Apoa2, the z-score was -1.35.

Take GGAGUGAGACAAUUCUCACTT against Sprr2k: the z-score is 0.555.

Regarding GGAAGUAGAGCUUCAAAUGTT against Cdkl2, the z-score is 2.8 (active).

Regarding CGAUAUUUGGUGUGAAAUGTT against Tmem70, the z-score is -0.609.

On to GGAAAUGCUUCUGAGCUAGTT against Desi2, for which the z-score was 1.71.

Consider GGUGCUAAAUAAGACAAUGTT against Psma4, for which the z-score was -1.76.

As for GCUGAAGUUUACUAUAACATT against Marco, the z-score is 0.565.

Regarding GGUGGUUGGAGUACUCAAGTT against Capza1, the z-score is -2.53 (active).

Consider GGUAACAUGGCAGAUUUUATT against Aif1l, for which the z-score was 0.618.

For the sequence GGAAUUAUGAACAAAUUGCTT against H2-M9, the z-score was 0.702.

For GGACGAUUCUUUUAUUUGATT against Fam78b, the z-score was -1.22.

As to GGACGUGUUUUACAAAUACTT against Srsf1, the z-score was -0.979.

For the sequence GGAAACGAAGAGGAAGAAUTT against Ddit3, the z-score is -0.571.

On to GCCAAUAAGAACAACGAUGTT against Des, for which the z-score was 0.732.

For the sequence UUGGUUCAACCUCAUCAUATT against Olfr869, the z-score was 2.07 (active).

For CGUGGAAAGAAAAUUAUCATT against Psmd11, the z-score was -2.21 (active).

On to GGAUUCAAACAAUGAGCUCTT against Fam126b, for which the z-score is 0.9.

In the case of CCUGAUUGUCUUCAAUGGGTT against Cant1, the z-score is -0.84.

For the sequence GGGUGACAUGAUUUUAACUTT against Fbh1, the z-score was -0.727.

In the case of GUCUGUCAUUUGUGGAAAUTT against Olfr1495, the z-score is -2.17 (active).

For the sequence GGAUUUGGCUAUAUCAACATT against Rfc2, the z-score is -1.56.

As to GUCAAAGAGUUUCAGCAUCTT against Foxl1, the z-score is 0.664.

Regarding GAUCUAUCACCGGUACUGCTT against Gys1, the z-score was 0.154.

For the sequence GGUGCAGUUUAAGAGAGAATT against Tmcc3, the z-score is -0.224.

In the case of GGCUAUGUUAAUUUGUCCCTT against Hc, the z-score was 0.00272.

With CCUAGAAAAGUCAUUGUCATT against 3010003L21Rik, the z-score is -2.08 (active).

For CCGGGACAUAGAGGAAAUUTT against Cabp1, the z-score was -0.113.

Turning to GCCACUACUACAUCAAUGUTT against Mall, the z-score was 1.24.

As for GGACCUGUAUUCUCAGGGATT against Lce1a2, the z-score is -0.251.

GCCUUGGCUGAAACUCUCATT against Cybb: the z-score was 0.612.

With CGGCCUCCAUGUUAAGAUATT against Csf2rb2, the z-score was -0.249.

Take CCUGCUAAGUGAAUUUGUGTT against Cmpk1: the z-score is 2.18 (active).

Consider GGUGAAAAGGUUGAUGUCATT against Spertl, for which the z-score was -0.368.

For GGCCAACACUAACACAGACTT against Tmem268, the z-score was -0.357.

In the case of CCUGCUACAAGUAUCUCAATT against Fdft1, the z-score is 2.85 (active).

Regarding GGUAUCCACUGUGCCAACCTT against Ush2a, the z-score was -0.343.

With GGAGCAUCAUUUUAACACUTT against Tubd1, the z-score was 0.925.

On to GGUGACUGACAACCAGACATT against Dkkl1, for which the z-score was -0.171.

For the sequence GGUGUUUGUGACUCUGGGUTT against Mc4r, the z-score is 2.77 (active).

Turning to GGCGUGUCUGUAAAAUCUUTT against Exo5, the z-score is 0.656.

Take GGAACACUACCGUUUUGGGTT against Ehd2: the z-score was 2.55 (active).

On to GGACACUUAAAGAUCCUGCTT against Armc7, for which the z-score was -0.545.

As to GUGGCAGCUGACAUGAAUGTT against Plac8, the z-score was -0.138.

In the case of CGAUGGCUUGGUUCCAUUUTT against Tcaf3, the z-score is -0.0976.

Regarding GGGAACAAACCUUGAUUCUTT against Adam24, the z-score is 3.49 (active).

For the sequence CCGUUUUUGUGGUUCAGUGTT against Plxdc1, the z-score was 0.0355.

In the case of GCAAGAUCCGUACAUAGCATT against Wdr48, the z-score was -1.43.

With GCAAUUCCUCUUUUAGUCCTT against Spag6l, the z-score is -1.38.

Take GCAAGCAGACUUGUCCUUCTT against Hnrnpc: the z-score was -0.155.

Consider “CGCUGCCUAAACAAGAUUATT against Cacna1f”, for which the z-score is 3.28 (active).

For GCUGAUGGACUCAAGAAAGTT against Zbed5, the z-score is -0.805.

In the case of GGUUGAAUAUACUUAGCACTT against Gm5082, the z-score was 0.947.

With GCUGACCUAUUCUGAUCCATT against Chchd4, the z-score was -0.223.

On to GGAUAUUUGGAGGACAACCTT against C1s1, for which the z-score was 0.0678.

Consider CGAUUCCAACAAGAAAGUGTT against Togaram2, for which the z-score was 0.649.

Take CCGAUUGAAUUACUCAGCATT against Bcas2: the z-score is 0.226.

Regarding GCAUCAGAGGGAUUUCACUTT against Slc35d3, the z-score was -2.68 (active).

As to GGAUACAGCAGUACAAAUGTT against Ces2c, the z-score is -0.135.

Take GGGCCUGUACAUCUUCCAATT against Anpep: the z-score was 0.926.

Take GGCUCUCAAUUUUAUUUCUTT against Ncaph2: the z-score was 0.894.

On to CCACCUCAAGUCAAAGACUTT against Cggbp1, for which the z-score was -0.445.

On to CCUAUUCCAUUGACAAUGATT against Tubb2a, for which the z-score was 0.286.

“GGAAGUUCCACGUUAUUGUTT against Eif2b2”: the z-score was -1.3.

Turning to CCGAAGUGCCAUGCCAUUUTT against Pdlim1, the z-score is 0.399.

Take GCCUUAUUACUGACCUUUUTT against Smarcd2: the z-score is 1.77.

With GGUGAAAUUGCUCAGAUAATT against Narf, the z-score was 0.387.

With GGCCAUAAACAACCAUUUATT against Ppp1r1b, the z-score was 0.747.

As to GGCGAUCUUUGGAAUUAGATT against Ing3, the z-score was 0.209.

As to GGACAAUUACAUCCAGCCUTT against 2610528J11Rik, the z-score is -2.11 (active).

As to GGAGUUAAAACCAUCGUGATT against D16Ertd472e, the z-score is 0.725.

For the sequence CCUAGAGGAUUCAGAUCAATT against Pnmal1, the z-score is 2.24 (active).

As for GCUUAUGUUGUUGUGCAUUTT against Zfyve21, the z-score was 0.362.

For the sequence UUGUGACCAAUUUCUGAAUTT against Pgbd1, the z-score was -0.594.

With GGAGAACCAGAUCCUGAUCTT against Mypop, the z-score was 0.511.

Turning to GGCUGAAAGAUUGUAUUGATT against Rwdd2b, the z-score is -0.601.

With GCGCAAACUUUAAUAACACTT against Zkscan1, the z-score was 0.604.

Take GGAGAGAAUGGACCAUCUCTT against Rnase10: the z-score was -1.16.

Take “GGACCAAGUGGAAGAAGCATT against Nkx1-2”: the z-score was -2.02 (active).

Consider CCAACAAAAACGUACUUUGTT against 9530091C08Rik, for which the z-score is 1.24.

Turning to GGAUCAAAUCAAGAAGAUGTT against Chmp5, the z-score was 0.627.

For “GGGAUUAAUAUCAUACCGATT against Slc30a5”, the z-score is -1.33.

For the sequence GGCUCUCAGUGCCAUCAUUTT against Stk40, the z-score is -0.858.

GGGAGCAGAUUGAAACAGUTT against Eri2: the z-score is -0.546.

As to CCCUCGUUGAAUUAAACUUTT against Zfp385b, the z-score is 0.88.

GCUGAAUGCGACAUUUAUATT against Hk2: the z-score is 0.668.

On to GCAAAUCAGUCUAUCGCUGTT against Mcpt8, for which the z-score is 0.39.

In the case of GGAAAAUUCCAGAAACCAUTT against Mettl8, the z-score is 0.608.

In the case of GAUGCGGCUCCUUGGAAUUTT against Slc51b, the z-score is 2.38 (active).

For GGCUUCUUAUUGAUGUUGGTT against Asb13, the z-score is -0.166.

With CCUUCAAGUACUUUCUCCGTT against Dcakd, the z-score was 1.22.

On to “GGAGCUCUAAAAUUGACUUTT against Zfp92”, for which the z-score was 1.17.

Regarding CCGUGGAUUGUGGAAUAAUTT against Xpnpep3, the z-score is -1.39.

For the sequence GGACUUUGUCAACCAUGUCTT against Fbxl5, the z-score was -0.0144.

Turning to GGUUUGAUGUUAGACAACGTT against Trim34a, the z-score is 0.652.

As to GCUCUAGACAUAUGAGGCUTT against Wee2, the z-score was -0.0864.

GGCUAAAACUGCACAUAAATT against Pyroxd1: the z-score was -3.43 (active).

Turning to GGUGACAUGGAUGUAGCAATT against Fcsk, the z-score is 1.18.

Regarding “GGGCAGCAGCAAUUUCUGUTT against Ahcyl1”, the z-score was 1.39.

The values are drawn from PubChem BioAssay AID1508600 (Functional Genomics Laboratory (NCATS/FGL), 2020).
